Consider twelve compounds from PubChem BioAssay (EPA / NIEHS).

SMILES strings stand for the structures. Inconclusive results are not listed. Calls of active or inactive are those of the source. The calls were made as follows, unless noted: active = hit-call score of the fitted dose curve at least 0.9, where 1 is the maximum; inconclusive = response in the unintended direction; inactive = score below 0.9.

Experiment [1] concerns the target Nuclear receptor subfamily 1 group I member 2 (Homo sapiens) (UniProt O75469). Nature of the experiment: NVS_NR_hPXR: NovaScreen (NVS) Nuclear Receptor Binding Assay for human Pregnane X Receptor (PXR) (AID 2283365).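 Also: a drop in FRET signal versus DMSO baseline means the compound binds.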 The essentials:
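Read-out: TR-FRET, human PXR, 2 h post-dosing, cell-free. Loss of signal vs DMSO taken as binding activity; 25 uM primary, concentration series secondary.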

In experiment [2] the target is Estrogen receptor beta (Homo sapiens) (UniProt Q92731). Put plainly: OT_ER_ERbERb_1440: Odyssey Thera (OT) 24-hour HEK293T Protein-Complementation Assay for Estrogen Receptor-beta/-beta Homodimer (AID 2283380).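 Also: scored as signal increase over DMSO baseline for both agonists and antagonists.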 An outline of the steps:
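HEK293T cells stably expressing ER beta LBD (aa 310-547) homodimer fragment-complementation reporter, dosed 24 h. Cells formaldehyde-fixed, Draq5-stained; gain in nuclear (agonist) or nuclear plus cytoplasmic (antagonist) fluorescence versus DMSO read by laser scanning cytometry.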

Experiment [3] concerns the target guinea pig Sigma Receptor, Non-selective Binding, SIGMAR1 (gene 100135589) (UniProt Q60492). Nature of the experiment: NVS_OR_gSIGMA_NonSelective: NovaScreen (NVS) Nuclear Receptor Binding Assay for guinea pig Sigma Receptor, Non-selective Binding (AID 2283367). An outline of the steps:
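Membranes from guinea pig brain incubated with radioligand and test chemical for 1 h, then filtered and scintillation-counted. Duplicate primary testing at 25 uM, with concentration-series follow-up for actives.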

For experiment [4], the target named is Glucocorticoid receptor (Homo sapiens) (UniProt P04150). Put plainly: NVS_NR_hGR: NovaScreen (NVS) Nuclear Receptor Binding Assay for human Glucocorticoid Receptor (GR) (AID 2283363).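 Also: activity is loss of specific radioligand binding signal relative to DMSO.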 An outline of the steps:
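Filter scintillation readout of tritiated/iodinated radioligand displaced by test chemical; cell-free extracted protein; 16 h. DMSO = negative control/baseline. Duplicate single-point 25 uM screen, then concentration-response on actives.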

Experiment [5] concerns the target Peroxisome proliferator-activated receptor gamma (Homo sapiens) (UniProt P37231). Nature of the experiment: NVS_NR_hPPARg: NovaScreen (NVS) Nuclear Receptor Binding Assay for human Peroxisome Proliferator-activated Receptor gamma (PPARg) (AID 2283370). An outline of the steps: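 Extracted receptor protein, cell-free; compound incubated 2 h then fluorescence polarization read. Baseline: DMSO. Actives from 25 uM duplicate screen re-run across concentrations.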

The target in experiment [6] is mouse Estrogen Receptor alpha (Era), Esr1 (gene 13982) (UniProt P19785). Put plainly: NVS_NR_mERa: NovaScreen (NVS) Nuclear Receptor Binding Assay for mouse Estrogen Receptor alpha (Era) (AID 2283378).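 Also: hit means loss of bound radioligand signal relative to DMSO.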 The essentials: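 Measurements come from scintillation counting after filtration, taken 18 hours after chemicals were added to a cell-free mouse Era preparation with radioligand. Screening was duplicate at 25 uM, with concurrent positive and negative controls and confirmatory concentration series for actives.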
Sequence of mouse Estrogen Receptor alpha (Era), Esr1 (gene 13982) (P19785 whole entry, looked up): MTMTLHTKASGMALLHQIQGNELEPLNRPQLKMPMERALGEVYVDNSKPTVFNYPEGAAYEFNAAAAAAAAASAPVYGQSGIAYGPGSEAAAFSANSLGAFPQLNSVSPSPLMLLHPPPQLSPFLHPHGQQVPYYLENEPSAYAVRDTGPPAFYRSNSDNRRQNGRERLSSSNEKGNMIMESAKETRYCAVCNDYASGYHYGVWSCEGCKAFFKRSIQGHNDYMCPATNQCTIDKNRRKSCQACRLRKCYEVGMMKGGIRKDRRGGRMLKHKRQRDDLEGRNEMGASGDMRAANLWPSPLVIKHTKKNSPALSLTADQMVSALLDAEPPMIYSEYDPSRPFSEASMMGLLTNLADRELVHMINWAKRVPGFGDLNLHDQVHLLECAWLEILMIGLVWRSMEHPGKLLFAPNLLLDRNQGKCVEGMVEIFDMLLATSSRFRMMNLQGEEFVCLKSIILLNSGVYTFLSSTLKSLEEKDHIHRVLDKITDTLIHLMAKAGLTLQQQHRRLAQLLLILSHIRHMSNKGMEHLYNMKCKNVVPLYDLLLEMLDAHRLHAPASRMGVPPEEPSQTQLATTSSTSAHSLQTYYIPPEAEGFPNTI

The target in experiment [7] is Estrogen receptor (Homo sapiens) (UniProt P03372). Put plainly: OT_ERa_GFPERaERE_0480: Odyssey Thera (OT) 8-hour HeLa Transcription Induction Assay for Estrogen Receptor (AID 2283381; active = hit-call score of the fitted dose curve at least 0.9, where 1 is the maximum; inactive = score below 0.9). An outline of the steps: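 An 8 h HeLa transcription-induction format with a GFP reporter under ERE control, read by fluorescence microscopy; single endpoint fitted positively with DMSO as baseline.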
Sequence of Estrogen receptor (Homo sapiens) (P03372 whole entry, looked up): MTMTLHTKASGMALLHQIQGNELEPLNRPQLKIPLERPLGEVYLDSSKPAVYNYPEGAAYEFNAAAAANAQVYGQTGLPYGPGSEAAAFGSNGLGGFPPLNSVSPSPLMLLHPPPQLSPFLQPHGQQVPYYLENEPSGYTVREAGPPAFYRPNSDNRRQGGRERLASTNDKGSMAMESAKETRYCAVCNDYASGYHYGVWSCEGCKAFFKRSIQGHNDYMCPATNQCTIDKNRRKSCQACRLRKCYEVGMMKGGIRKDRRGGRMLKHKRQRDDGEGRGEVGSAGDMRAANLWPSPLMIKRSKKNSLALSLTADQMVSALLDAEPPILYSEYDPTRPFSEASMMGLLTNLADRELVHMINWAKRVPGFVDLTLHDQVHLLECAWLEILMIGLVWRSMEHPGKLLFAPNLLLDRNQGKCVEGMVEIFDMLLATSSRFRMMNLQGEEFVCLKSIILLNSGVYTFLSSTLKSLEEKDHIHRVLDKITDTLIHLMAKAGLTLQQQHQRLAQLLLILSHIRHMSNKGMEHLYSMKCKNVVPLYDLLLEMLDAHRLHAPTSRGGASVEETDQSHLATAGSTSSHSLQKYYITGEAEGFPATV

For experiment [8] the target is unchanged. Nature of the experiment: OT_ERa_GFPERaERE_0120: Odyssey Thera (OT) 2-hour HeLa Transcription Induction Assay for Estrogen Receptor (AID 2283382). An outline of the steps: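 Two-hour compound treatment of HeLa cells preceded microscopy imaging of an inducible fluorescent reporter. Image-based quantification gave one endpoint, analysed for signal increase relative to DMSO controls.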

The target in experiment [9] is Bile acid receptor (Homo sapiens) (UniProt Q96RI1). Put plainly: OT_FXR_FXRSRC1_1440: Odyssey Thera (OT) 24-hour HEK293T Protein-Complementation Assay for Farnesoid X receptor/SRC-1 Co-activator (AID 2283384). The essentials:
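Single endpoint, analysed for increased fluorescence against DMSO controls. HEK293T cells carrying FXR and SRC-1 linked to complementary reporter halves were exposed to chemicals for 24 h before reading.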

In experiment [10] the test system is guinea pig Dopamine Transporter (DAT), gene 100714898. Put plainly: NVS_TR_gDAT: NovaScreen (NVS) Transporter Assay for guinea pig Dopamine Transporter (DAT) (AID 2283369).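 Also: active compounds lower bound radioligand signal relative to DMSO.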 The essentials:
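Primary pass: duplicate wells at 25 uM, threshold e.g. 30% inhibition. Follow-up: singleton concentration-response, highest 50 uM. Radioligand binding on guinea pig striatal membranes, 2 h, filtration scintillation detection.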

Experiment [11] has as its system rat Norepinephrine Transporter (NET), gene 83511. Nature of the experiment: NVS_TR_rNET: NovaScreen (NVS) Transporter Assay for rat Norepinephrine Transporter (NET) (AID 2283373). The essentials:
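Competitive radioligand displacement at the rat NET using forebrain membrane preparations, 1 h incubation, filter-based scintillation readout. Primary testing in duplicate at a single 25 uM concentration; confirmed actives retested across concentrations.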

Experiment [12] deals with Bile acid receptor (Homo sapiens) (UniProt Q96RI1). Nature of the experiment: OT_FXR_FXRSRC1_0480: Odyssey Thera (OT) 8-hour HEK293T Protein-Complementation Assay for Farnesoid X receptor/SRC-1 Co-activator (AID 2283383). An outline of the steps:
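Readings were taken 8 h after dosing HEK293T cells in a split-reporter complementation format pairing FXR with SRC-1. Increased fluorescence relative to DMSO-treated wells defined activity.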

Experiment [13] concerns the target human Thyroid Receptor Alpha (TRa), THRA (gene 7067) (UniProt P10827). Nature of the experiment: NVS_NR_hTRa_Antagonist: NovaScreen (NVS) Nuclear Receptor Binding Assay for human Thyroid Receptor Alpha Antagonism (TRa) (AID 2283362).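 Also: activity is loss of signal relative to DMSO baseline.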 An outline of the steps:
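In this biochemical format, receptor protein is dosed with chemical and read after 1 hour via AlphaLISA. Decreases from the DMSO baseline indicate antagonist activity; screening used 25 uM in duplicate before concentration-response confirmation.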

Experiment [14] has as its target Retinoic acid receptor alpha (Homo sapiens) (UniProt P10276). Nature of the experiment: NVS_NR_hRARa_Agonist: NovaScreen (NVS) Nuclear Receptor Binding Assay for human Retinoic Acid Alpha Receptor Agonism (RAR) (AID 2283361). The essentials: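 TR-FRET signal, 2 h post-dosing; cell-free extracted protein; DMSO = baseline, positive fitting direction; 25 uM single-point duplicate, then concentration series for actives.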

The target of experiment [15] is rat Serotonin Transporter (SERT), Slc6a4 (gene 25553) (UniProt P31652). Nature of the experiment: NVS_TR_rSERT: NovaScreen (NVS) Transporter Assay for rat Serotonin Transporter (SERT) (AID 2283375). The essentials: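 Using rat forebrain membrane SERT, test chemicals compete with a radioligand for 1 hour, and bound counts are taken by filter-based scintillation. Screening starts at 25 uM in duplicate, followed by concentration series for actives.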
Sequence of rat Serotonin Transporter (SERT), Slc6a4 (gene 25553) (P31652 whole entry, looked up): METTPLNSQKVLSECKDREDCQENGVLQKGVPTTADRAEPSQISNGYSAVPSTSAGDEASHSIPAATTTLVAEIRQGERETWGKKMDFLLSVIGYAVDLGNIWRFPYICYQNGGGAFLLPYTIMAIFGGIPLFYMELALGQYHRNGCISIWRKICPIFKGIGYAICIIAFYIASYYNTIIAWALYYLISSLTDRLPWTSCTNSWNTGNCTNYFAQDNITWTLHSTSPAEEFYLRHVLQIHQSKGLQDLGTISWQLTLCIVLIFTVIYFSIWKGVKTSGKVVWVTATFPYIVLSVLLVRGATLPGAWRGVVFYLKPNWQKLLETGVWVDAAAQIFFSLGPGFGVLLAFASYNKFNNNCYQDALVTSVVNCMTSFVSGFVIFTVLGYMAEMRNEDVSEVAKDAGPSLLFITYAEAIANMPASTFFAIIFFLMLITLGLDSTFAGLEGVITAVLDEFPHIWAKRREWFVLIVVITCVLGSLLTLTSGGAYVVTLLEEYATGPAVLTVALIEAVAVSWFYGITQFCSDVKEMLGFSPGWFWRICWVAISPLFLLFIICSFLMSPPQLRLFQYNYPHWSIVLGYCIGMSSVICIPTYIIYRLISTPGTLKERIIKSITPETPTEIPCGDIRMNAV

The target in experiment [16] is human Norepinephrine Transporter (NET), SLC6A2 (gene 6530) (UniProt P23975). Nature of the experiment: NVS_TR_hNET: NovaScreen (NVS) Transporter Assay for human Norepinephrine Transporter (NET) (AID 2283377).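 Also: cell-free membrane protein extracted from CHO cells expressing human NET.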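 As to AC50: displacement of radioligand from human NET seen as loss of scintillation signal.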 The essentials: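 CHO cell extracts expressing the transporter; tritiated or iodinated tracer displaced competitively; filtration plus scintillation readout at 1 h. Single-point duplicates at 25 uM, concentration series for follow-up; activity = signal drop relative to DMSO.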
Sequence of human Norepinephrine Transporter (NET), SLC6A2 (gene 6530) (P23975 whole entry, looked up): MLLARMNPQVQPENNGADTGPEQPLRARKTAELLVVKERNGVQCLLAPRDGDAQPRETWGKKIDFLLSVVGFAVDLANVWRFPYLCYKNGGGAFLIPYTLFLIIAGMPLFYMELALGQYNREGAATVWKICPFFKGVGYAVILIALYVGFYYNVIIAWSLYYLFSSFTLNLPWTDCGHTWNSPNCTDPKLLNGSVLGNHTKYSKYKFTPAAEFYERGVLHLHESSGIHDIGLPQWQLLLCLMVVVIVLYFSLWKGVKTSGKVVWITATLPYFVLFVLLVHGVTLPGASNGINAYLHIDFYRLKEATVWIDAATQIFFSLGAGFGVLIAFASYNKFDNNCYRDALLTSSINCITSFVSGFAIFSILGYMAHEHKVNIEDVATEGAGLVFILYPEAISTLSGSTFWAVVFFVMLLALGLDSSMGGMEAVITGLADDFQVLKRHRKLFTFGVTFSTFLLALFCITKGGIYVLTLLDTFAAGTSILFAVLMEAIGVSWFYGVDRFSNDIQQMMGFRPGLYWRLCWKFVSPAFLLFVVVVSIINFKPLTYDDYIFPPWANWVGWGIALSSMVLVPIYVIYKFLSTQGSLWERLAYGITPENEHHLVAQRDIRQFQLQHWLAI

Experiment [17] has as its target rat Androgen Receptor (AR), Ar (gene 24208) (UniProt P15207). Nature of the experiment: NVS_NR_rAR: NovaScreen (NVS) Nuclear Receptor Binding Assay for rat Androgen Receptor (AR) (AID 2283366). An outline of the steps:
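Actives from a duplicate single-concentration (25 uM) primary run went on to concentration series. Displacement of radioligand was counted by filtration and scintillation, 18 h post-dose, using prostate extracts from testosterone-pretreated rats, with DMSO as baseline.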

Experiment [18] deals with human Dopamine Transporter (DAT), SLC6A3 (gene 6531) (UniProt Q01959). Nature of the experiment: NVS_TR_hDAT: NovaScreen (NVS) Transporter Assay for human Dopamine Transporter (DAT) (AID 2283374).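 Also: activity means loss of bound radioligand signal relative to DMSO.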 The essentials: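 hDAT membranes + tritiated/iodinated radioligand, competitive displacement; 1 h; filter scintillation readout. Single conc 25 uM (duplicate), then conc-response for actives. DMSO = negative control.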
Sequence of human Dopamine Transporter (DAT), SLC6A3 (gene 6531) (Q01959 whole entry, looked up): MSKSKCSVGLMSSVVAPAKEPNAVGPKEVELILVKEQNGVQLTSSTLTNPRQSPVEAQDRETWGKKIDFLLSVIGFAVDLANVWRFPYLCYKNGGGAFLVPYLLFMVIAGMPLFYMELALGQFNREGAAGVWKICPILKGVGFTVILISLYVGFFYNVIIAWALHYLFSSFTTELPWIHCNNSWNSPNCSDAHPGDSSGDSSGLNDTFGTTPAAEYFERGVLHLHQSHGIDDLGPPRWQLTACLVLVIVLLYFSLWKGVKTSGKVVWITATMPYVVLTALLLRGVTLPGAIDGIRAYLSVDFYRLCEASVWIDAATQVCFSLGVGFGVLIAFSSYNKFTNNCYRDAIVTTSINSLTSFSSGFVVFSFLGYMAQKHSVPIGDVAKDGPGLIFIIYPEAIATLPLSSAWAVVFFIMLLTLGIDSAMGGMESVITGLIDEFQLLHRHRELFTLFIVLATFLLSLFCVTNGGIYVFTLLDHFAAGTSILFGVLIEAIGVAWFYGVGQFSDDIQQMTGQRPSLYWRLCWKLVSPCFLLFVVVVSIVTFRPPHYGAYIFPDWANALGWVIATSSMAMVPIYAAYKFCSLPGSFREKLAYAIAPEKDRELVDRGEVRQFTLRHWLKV

For experiment [19], the target named is Agonist Androgen Response Element (ARE), AR (gene 367) (UniProt P10275). Nature of the experiment: OT_AR_ARELUC_AG_1440: Odyssey Thera (OT) 24-hour CHO-K1 Luciferase Assay for Agonist Androgen Response Element (ARE) (AID 2283379). The essentials: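 Gain-of-signal reporter endpoint: cells (CHO-K1, hamster) are treated 24 h, luciferin/ATP reagent added, and luminescence compared with DMSO baseline.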

Sequence of Bile acid receptor (Homo sapiens) (Q96RI1 whole entry, looked up): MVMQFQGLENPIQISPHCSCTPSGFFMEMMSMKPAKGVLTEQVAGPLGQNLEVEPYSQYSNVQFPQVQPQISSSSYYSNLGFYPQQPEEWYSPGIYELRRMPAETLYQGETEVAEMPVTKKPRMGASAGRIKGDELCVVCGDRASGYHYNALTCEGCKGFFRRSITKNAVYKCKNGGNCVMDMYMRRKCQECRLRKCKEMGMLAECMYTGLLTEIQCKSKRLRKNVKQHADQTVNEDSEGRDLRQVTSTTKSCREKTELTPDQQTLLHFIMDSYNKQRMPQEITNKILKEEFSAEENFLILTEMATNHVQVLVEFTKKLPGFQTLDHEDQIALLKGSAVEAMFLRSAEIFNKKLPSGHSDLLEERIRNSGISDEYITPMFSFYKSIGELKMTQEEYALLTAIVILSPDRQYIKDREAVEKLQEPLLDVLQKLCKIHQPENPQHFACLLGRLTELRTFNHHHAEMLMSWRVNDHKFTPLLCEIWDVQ
Sequence of Estrogen receptor beta (Homo sapiens) (Q92731 whole entry, looked up, the tested form may be a part): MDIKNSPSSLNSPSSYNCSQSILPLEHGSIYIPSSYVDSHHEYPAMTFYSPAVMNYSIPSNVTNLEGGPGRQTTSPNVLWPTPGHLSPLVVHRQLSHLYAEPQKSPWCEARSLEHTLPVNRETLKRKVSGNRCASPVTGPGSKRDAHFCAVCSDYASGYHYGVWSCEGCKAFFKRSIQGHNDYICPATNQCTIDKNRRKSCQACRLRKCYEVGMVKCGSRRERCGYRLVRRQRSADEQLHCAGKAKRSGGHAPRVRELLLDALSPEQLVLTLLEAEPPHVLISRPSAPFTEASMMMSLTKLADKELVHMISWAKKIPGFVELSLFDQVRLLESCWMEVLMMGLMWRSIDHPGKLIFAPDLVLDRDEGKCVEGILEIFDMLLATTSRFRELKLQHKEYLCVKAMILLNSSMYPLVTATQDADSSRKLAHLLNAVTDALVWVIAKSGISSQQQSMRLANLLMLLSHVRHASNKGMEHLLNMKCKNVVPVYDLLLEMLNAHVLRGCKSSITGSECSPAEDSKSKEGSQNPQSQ
Sequence of human Thyroid Receptor Alpha (TRa), THRA (gene 7067) (P10827 whole entry, looked up): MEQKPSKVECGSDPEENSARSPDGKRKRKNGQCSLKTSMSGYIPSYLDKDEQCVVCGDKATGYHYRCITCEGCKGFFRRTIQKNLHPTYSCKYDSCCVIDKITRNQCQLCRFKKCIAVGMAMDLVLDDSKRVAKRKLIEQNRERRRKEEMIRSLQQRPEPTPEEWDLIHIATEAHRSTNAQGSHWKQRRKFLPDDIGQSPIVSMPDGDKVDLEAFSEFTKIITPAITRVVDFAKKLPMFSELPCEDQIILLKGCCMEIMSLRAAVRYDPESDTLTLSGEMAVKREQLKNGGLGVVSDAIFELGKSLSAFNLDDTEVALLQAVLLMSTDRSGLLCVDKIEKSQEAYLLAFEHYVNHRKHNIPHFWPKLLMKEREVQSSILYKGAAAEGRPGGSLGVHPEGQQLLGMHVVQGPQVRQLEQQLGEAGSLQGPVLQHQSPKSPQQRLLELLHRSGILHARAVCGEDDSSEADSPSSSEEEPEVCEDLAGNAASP
Sequence of guinea pig Sigma Receptor, Non-selective Binding, SIGMAR1 (gene 100135589) (Q60492 whole entry, looked up): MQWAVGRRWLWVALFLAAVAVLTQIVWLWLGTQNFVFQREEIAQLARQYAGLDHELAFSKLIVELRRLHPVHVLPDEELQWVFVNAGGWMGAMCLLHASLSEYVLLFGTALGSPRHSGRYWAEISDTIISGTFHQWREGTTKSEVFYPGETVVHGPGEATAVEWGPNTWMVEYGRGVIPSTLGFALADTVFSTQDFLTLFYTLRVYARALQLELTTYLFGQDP

In the case of `O=C1NS(=O)(=O)c2ccccc21`, the call in experiment [1] and in experiment [2] was inactive.

Consider `CC[N+](CC)(CC)Cc1ccccc1`, for which the AC50 in experiment [3] is 15.5 µM (active).

`CCCCCCCCCCCCOC(=O)c1cc(O)c(O)c(O)c1`: the AC50 in experiment [4] is 12.7 µM (active); in experiment [6] it was 12.4 µM (active); in experiment [2], 11.9 µM (active); in experiment [7] it was 49.2 µM (active); in experiment [8] it was 84.1 µM (active). Further, the result in [5] and in experiment [9] was inactive.

`O=C(CCCN1CCC(O)(c2ccc(Cl)cc2)CC1)c1ccc(F)cc1`: the concentration at half-maximal activity (AC50) in experiment [10] is 0.923 µM (active). For the same compound, the call in experiment [11], in experiment [2], in experiment [12] and in experiment [9] was inactive.

As to `CCC(C)c1ccccc1O` (centres undefined), the compound was called inactive in experiment [10], in [5] and in experiment [2].

Consider `CCCCCC(C)OC(=O)COc1ccc(Cl)c2cccnc12` (centres undefined), for which the result in experiment [1], in experiment [7] and in [8] was inactive. Also, the AC50 in experiment [12] was 44 µM (active); in experiment [9] it was 22.7 µM (active).

Turning to `c1cnc2c(c1)ccc1cccnc12`, the AC50 in experiment [13] is 0.241 µM (active). Besides, in experiment [2], the compound was called inactive.

As to `O=C1OC2(c3ccccc31)c1cc(I)c(O)c(I)c1Oc1c2cc(I)c(O)c1I`, the AC50 was 19.9 µM (active) in experiment [14], 0.953 µM (active) in experiment [15] and 0.566 µM (active) in experiment [16].

For the compound `Cc1[nH]nc2c1N=C(c1ccccc1Cl)c1cc([N+](=O)[O-])ccc1N2`, the compound was classed as inactive in experiment [13] and in experiment [2]. For the same compound, the AC50 is 1.06 µM (active) in [12] and 0.279 µM (active) in experiment [9].

With `CCCCC=O`, the compound was called inactive in experiment [13] and in experiment [9].

Consider `CN(Cc1cnc2nc(N)nc(N)c2n1)c1ccc(C(=O)N[C@@H](CCC(=O)O)C(=O)O)cc1`, for which the compound was classed as inactive in experiment [17], in experiment [10], in experiment [16], in experiment [6], in experiment [19] and in experiment [2]. Moreover, the compound was classed as inactive in [7], in experiment [8], in experiment [12] and in experiment [9]. Moreover, in experiment [18], the AC50 is 6.69 µM (active).

Regarding `CCCCCCCCCCCCCCCCCC[N+](C)(C)Cc1ccccc1`, the AC50 in experiment [3] was 2.32 µM (active); in [15], 7.73 µM (active); in experiment [16] it was 2.49 µM (active). Further, the result in experiment [18] was inactive.

The term AC50 denotes the concentration giving half of the maximal activity seen.
